ATXN2 expr inh: Primary qHTS for Inhibitors of ATXN expression; HEK-293 ATXN2-luciferase reporter, luminescence, 24 h; Potency, µM (top dose mostly 57 µM), without a hit: at the top dose activity change, negative = inhibition, hits mostly inhibitors; 360,000 tested, 0.72% active; AID 1745845, 2022; further: potency means the concentration at half of the fitted maximal effect; on the % scale 0 is the no-effect control and ±100 the full control effect; nearly all actives have a fitted effect of over 55% in size
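ATXN2-luciferase reporter cells (luciferase flanked by upstream and downstream ATXN2 gene portions) were treated 24 h at 37 °C with compounds at up to 57 uM. SteadyGlo luminescence gave expression; GF-AFC fluorescence gave viability.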
ATXN viability: Viability Counterscreen for Primary qHTS for Inhibitors of ATXN expression | Potency, µM (highest dose often 56.7 µM), most hits filed as cytotoxic | 400,000 tested, 0.49% active | S2 cells (HEK-293 line with an ATXN2-luciferase reporter) viability, CellTiter-Fluor protease fluorescence, 24 h; further: potency means the concentration at half of the fitted maximal effect; nearly all actives have a fitted effect of over 40% in size
IL1B secr inh: qHTS for Inhibitors of Inflammasome Signaling: IL-1-beta AlphaLISA Primary Screen | THP-1 LPS/ATP IL-1B secretion, AlphaLISA, 16 h; hits give low values | activity change, % at 57.5 µM | 360,000 tested, 4.7% active | AID 743279, 2014; in the data active means activity change below about -50%; inconclusive means mostly about -30% to -49%; further: on the % scale 0 is the no-effect control and ±100 the full control effect
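Secreted IL-1B measured by AlphaLISA bead assay after 16 h compound exposure of THP-1 cells; compounds (final up to 57.5 uM) added 1 h before LPS (250 ng/mL) and ATP (1.25 mM) stimulation; lower signal means less secretion.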
USP2a block: qHTS Assay for Inhibitors of Ubiquitin-specific Protease USP2a Using CHOP2 as the Reporter; 330,000 tested, 0.01% active; AID 463254, 2010; Ubiquitin carboxyl-terminal hydrolase 2 (Homo sapiens), O75604; USP2 core, Ub-CHOP2 coupled fluorogenic reporter, 485/531; Potency, µM (titrated, usually from 38.3 µM), for the others: at the highest dose activity change, negative = inhibition, actives largely listed as inhibitors;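 further: potency means the concentration at half of the fitted maximal effect; plate controls were DMSO wells for no effect and full inhibition by NEM control for full effect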
Target sequence (O75604 whole entry, looked up): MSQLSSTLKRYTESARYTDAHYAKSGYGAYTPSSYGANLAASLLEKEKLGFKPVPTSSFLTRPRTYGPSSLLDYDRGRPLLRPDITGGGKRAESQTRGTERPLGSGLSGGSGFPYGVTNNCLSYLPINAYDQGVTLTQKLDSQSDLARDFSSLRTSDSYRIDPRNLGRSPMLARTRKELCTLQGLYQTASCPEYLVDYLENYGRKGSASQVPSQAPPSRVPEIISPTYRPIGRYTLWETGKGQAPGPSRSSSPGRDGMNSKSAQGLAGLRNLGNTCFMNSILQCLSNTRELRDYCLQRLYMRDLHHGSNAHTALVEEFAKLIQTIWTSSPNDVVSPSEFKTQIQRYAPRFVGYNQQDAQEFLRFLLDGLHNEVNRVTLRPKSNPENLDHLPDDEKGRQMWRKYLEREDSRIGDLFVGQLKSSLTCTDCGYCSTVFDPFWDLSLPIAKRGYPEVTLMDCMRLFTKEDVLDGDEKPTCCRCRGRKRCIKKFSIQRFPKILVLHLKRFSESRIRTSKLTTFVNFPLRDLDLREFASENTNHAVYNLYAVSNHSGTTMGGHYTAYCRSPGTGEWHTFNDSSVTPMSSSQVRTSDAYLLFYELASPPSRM
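Cell-free coupled assay: 10nM USP2 core preincubated 30min RT with compound in Tris-HCl pH 8.0/CaCl2/CHAPS buffer, then 25nM Ub-CHOP2 and 25nM reporter substrate; fluorescence (Ex 485/Em 531) read after 60min RT, normalized to NEM inhibition, concentration-response curves fitted.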
USP1-UAF1 inh: Inhibitors of USP1/UAF1: Primary Screen | recombinant USP1/UAF1, Ub-Rhodamine cleavage fluorescence | 390,000 tested, 0.23% active | Potency, µM (top dose mostly 57.1 µM), for inactives: at the top dose activity change, negative = inhibition, actives largely listed as inhibitors | Ubiquitin carboxyl-terminal hydrolase 1 (Homo sapiens), O94782 | AID 743255, 2014; further: potency means the concentration at half of the fitted maximal effect; on the % scale 0 is the no-effect control and ±100 the full control effect; nearly all actives have a fitted effect of over 60% in size
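USP1/UAF1 complex at 1 nM was preincubated with compound for 15 min at room temperature, then Ub-Rho substrate (150nM final) was added. Fluorescence (480/540 nm) was read kinetically, 6 reads every 60 seconds.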
The depositor's hits bear a star; i = inactive; ? = inconclusive; . = no result shown; ! = a repeat was not active; [ ] = another dose, or the depositor's remark. The list is not random: actives were taken first. Their share in the collection is about 4.8%. Unless noted, the call rests on the fitted dose curve; in most records, active means well fitted curve in the direction sought with a large enough effect; inconclusive means small, poorly fitted or top-dose-only effect, or another doubt; inactive means no such curve, though single readings can be large; an effect the other way counts as inactive or inconclusive.

SMILES | ATXN2 expr inh | ATXN viability | IL1B secr inh | USP2a block | USP1-UAF1 inh
CCn1c(-c2ccccc2F)nc2cc(C(=O)NCC3CCOCC3)cc(NC(C)=O)c21 | . | i | . | . | .
CN(C)CCCNC(=O)c1cc2sc3ccccc3c2s1 | -32.6% | . | -118.0* | 1.1% | -3.4%
CN1CCN(c2ccc(Nc3ccnc4cc(Cl)ccc34)cc2)CC1 | 3.55µM* | ? | -89.6* | 0.8% | -7.6%
COc1ccc(-n2nnc3c(SCC(=O)NCC4CCCO4)ncnc32)cc1 (centres undefined) | ? | ? | -98.3* | 0.6% | -18.2%
Cc1ccc(C(=O)NCCN2C3=NC[C@@H](Cc4ccccc4)N3C[C@H]2Cc2ccc(O)cc2)cc1Br | 25.1µM* | ? | 0.0 | 2.1% | -21.3%
CCc1nc2ccc(C(=O)NC(C)(C)C)cn2c1N(CC)Cc1cccc(Br)c1 | 0.0% | ? | -58.0* | . | .
COc1cccc(-c2noc(-c3cc4ccccc4oc3=O)n2)c1OC | . | . | . | . | -18.7%
Cc1ccccc1NC(=S)N/N=C/C(C)c1ccccc1 (centres undefined) | 13.2%[11.3 µM] | i | 55.7 | -0.5% | ?
N#Cc1cc2c(nc1SCc1ccccc1)CCCCC2 | 30.5% | i | 14.8 | 0.0% | -19.8%
Cc1nc(N/N=C\c2ccc3c(c2)OCO3)sc1C | 58.1% | i | -26.6 | 3.1% | -4.8%
CCOC(=O)c1noc2ncnc(Nc3cc(Cl)c(OC)cc3OC)c12 | 7.0% | i | . | . | -18.5%
CC(C)(C)OC(=O)N[C@H](C(=O)OC(C)(C)C)c1ccc2ccccc2c1 | 5.8% | i | 6.4 | 2.5% | 6.0%
COC(=O)/C=C/C(=O)Nc1ccc(O)c(Cl)c1 | 15.5% | i | -98.9* | -1.1% | -8.7%
CCCCN1CC(COCc2ccccc2)Oc2cccc(OCCN3C(=O)[C@@H]4[C@H](C3=O)C3C=C[C@H]4C3)c2S1(=O)=O (some centres undefined) | -24.0% | i | 9.1 | . | -29.3%
O=C(NCC1CN(c2ccc(N3CCOCC3=O)cc2)C(=O)O1)c1ccc(Cl)s1 (centres undefined) | -19.9% | i | . | . | .
C=C1C(=O)OCC2C(C(=O)O)=CC3C(C)C(C)=CC123 (centres undefined) | . | ? | -70.3* | . | -24.2%
O=S(=O)(NC(=NCCc1ccc(Cl)cc1)c1ccccc1Cl)c1cccs1 | -1.3% | i | -68.2* | 1.0% | -15.0%
COc1ccc(C(C)NCCC(c2ccc(OC(C)C)cc2)c2ccccc2OC)cc1 (centres undefined) | ? | . | -98.5* | 3.8% | -21.8%
COc1ccc(Cl)cc1NC(=O)c1nnn(CC(=O)Nc2ccc(OC)c(OC)c2)c1N | . | i | -2.3 | 2.8% | -20.6%
Cc1ccc(C(=O)/C=C/C(=O)c2ccc(C)cc2)cc1 | ? | ? | -71.3* | 1.6% | -12.7%
C=CCNC(=S)NNc1nc(Nc2ccccc2)nc(N2CCCCC2)n1 | -17.4% | i | -63.1* | 1.0% | -3.7%
COc1ccc(CNC(=O)CN2CCN(C(c3ccccc3)c3ccccc3)CC2)cc1 | -15.2% | i | -64.3* | -5.7% | -6.2%
COc1cccc(CNC(C)C(=O)Nc2ccc3c(c2)OCCO3)c1 (centres undefined) | 2.2% | i | -60.7* | -1.6% | -9.6%
C=CCOc1cccc(/C=C2\C(=O)N(Cc3ccc(C)cc3)C(C)=C2C(=O)OC)c1 | ? | i | -90.9* | 0.6% | ?
CC(C)C(c1nnnn1Cc1ccccc1)N(CCCO)Cc1cc2cc3c(cc2[nH]c1=O)OCO3 (centres undefined) | -11.2% | i | -59.7* | 1.3% | 3.5%
SMILES | ATXN2 expr inh | ATXN viability | IL1B secr inh | USP2a block | USP1-UAF1 inh
COc1ccc(OC)c(NC2=C(Cl)C(=O)N(Cc3ccccc3)C2=O)c1 | -26.9% | i | -164.8* | -1.5% | -13.6%
COc1ccc(CCN=C(N)C(C)c2ccccc2)cc1OC (centres undefined) | -15.4% | i | -29.0 | 7.3% | 8.7%
COc1ccc(-c2ccc3c(c2)O[C@H](CN(C)C(=O)Nc2ccccc2F)[C@@H](C)CN([C@H](C)CO)S3(=O)=O)cc1 | -36.7% | i | 12.5 | . | ?
Cc1ccc(S(=O)(=O)NC(Cc2ccccc2)C(=O)NN)cc1 (centres undefined) | 1.0% | i | 3.1 | 0.8% | -22.8%
O=C(COc1ccccc1)N1CCN=C1SCc1ccc(F)cc1 | 17.6% | i | -97.2* | -0.2% | -5.4%
N=c1c2c(-c3ccccc3)c(-c3ccccc3)n(Cc3ccco3)c2ncn1CCO | ? | 14.1µM* | ? | 1.8% | 2.3%
Cc1ccc(NS(=O)(=O)c2sc3ccc(Cl)cc3c2C)cc1 | ? | ? | -84.6* | -20.3% | -25.7%
Cc1noc(C)c1S(=O)(=O)N1CCC(C(=O)c2ccccc2)CC1 | -15.6% | i | 21.0 | 4.2% | -6.1%
CC(C)Oc1ccc(C(=O)N2CCC(c3nc4ccccc4s3)CC2)cc1 | -24.7% | ? | . | . | -17.3%
CC(=O)c1ccc2c(c1)C1C=CCC1C(C(=O)O)N2 (centres undefined) | -8.6% | i | -9.5 | 11.2µM* | 31.6µM*
c1ccc(Cn2c(Sc3nnnn3-c3ccccc3)nnc2-c2ccccc2)cc1 | 0.0% | i | -59.3* | 0.0% | -1.4%
CCCCn1c(=O)[nH]c(=O)c2c1nc(Cn1ncc(Cl)c(Cl)c1=O)n2CCC | ? | ? | -104.0* | -0.5% | -20.4%
Nc1ccn([C@@H]2O[C@H](CO)[C@@H](O)[C@H]2O)c(=O)n1 | ? | i | 0.9 | . | -24.0%
O=C(CN(c1cccc(C(F)(F)F)c1)S(=O)(=O)c1ccccc1)Nc1cccc(Cl)c1 | ? | ? | . | . | -26.6%
Fc1ccc(C2CCCCN2Cc2nc(CC3CC3)no2)cc1 (centres undefined) | -21.6% | i | 0.0 | 0.2% | -24.6%
CN(C)c1ccc(/C=C/C(=O)c2ccc(O)cc2)cc1 | 42.0% | i | -105.6* | . | 25.1µM*
Cc1ccc2[nH]c(=O)c3cc(C(=O)NCCCN4CCC(C)CC4)sc3c2c1 | 28.2µM* | 20µM* | . | . | -7.7%
CC(C)NC(=O)c1ccc2c3n(nc2c1)-c1ccc(Cl)cc1CO3 | 30.9% | i | -6.0 | 4.7% | -30.5%
O=C(OCc1nnc(-c2ccccc2)o1)c1cc(S(=O)(=O)N2CCOCC2)ccc1F | -2.2% | i | -7.7 | 0.9% | -13.9%
CCC(=O)Nc1ccc(N2CCN(C(=O)c3ccco3)CC2)c(Cl)c1 | -1.9% | i | i | 2.4% | -17.5%
CN1C(=O)C(C)(C)c2cc(S(=O)(=O)N3CCN(c4ccccc4F)CC3)ccc21 | 3.7% | i | 15.4 | -0.4% | -6.6%
O=C(CSC1=NCCN1)Nc1ccccc1[N+](=O)[O-] | . | i | -119.0* | -1.6% | -7.9%
CCCCN(CC)Cc1ccc(CNC(=S)Nc2ccc(C)cc2Cl)o1 | ? | i | -62.3* | 1.0% | -7.3%

Bioassay records: PubChem, National Center for Advancing Translational Sciences (NCATS)
